According to PubChem BioAssay (NCATS):
Results filed as inconclusive are left out. Activity calls are given as the source filed them. Unless noted, no rule for the calls is given here.

How the values were obtained:
[1] = qHTS profiling of the MIPE4 collection as inhibitors of Plasmodium falciparum (3D7) proliferation (AID 743344);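 also: scaled between DMSO vehicle wells and 0.29 µM artemisinin as full inhibition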; conditions: P. falciparum 3D7 in erythrocytes, SYBR Green DNA fluorescence, 72 h; at 28.5 µM unless noted
How it was run: (§1)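 Erythrocytes infected with P. falciparum (0.3% parasitemia, 2.5% hematocrit) incubated with compounds 72 h at 37 C, 5% CO2. Lysis with saponin/Triton buffer containing SYBR Green I, overnight at room temperature in the dark; DNA fluorescence (485/535 nm) normalised to 0.29 uM artemisinin and DMSO.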

[2] = qHTS profiling of the MIPE4 collection as inhibitors of Plasmodium falciparum (DD2) proliferation (AID 743345); conditions: P. falciparum Dd2 in erythrocytes, SYBR Green DNA, 72 h; at 28.5 µM unless noted
How it was run: as §1

[3] = qHTS profiling of the MIPE4 collection as inhibitors of Plasmodium falciparum (DD2) proliferation (Rep 2) (AID 743346); conditions: P. falciparum Dd2 in erythrocytes, SYBR Green DNA, 72 h; at 28.5 µM unless noted
How it was run: as §1

[4] = qHTS profiling of the MIPE4 collection as inhibitors of Plasmodium falciparum (HB3) proliferation (AID 743347);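 also: plate controls were DMSO vehicle wells for no effect and artemisinin wells for full effect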; conditions: P. falciparum HB3 in erythrocytes, SYBR Green DNA, 72 h; at 28.5 µM unless noted
How it was run: as §1

[5] = High-throughput drug toxicity screening in the BPDCN cell line Gen2.2 (AID 1224824); conditions: Gen2.2 BPDCN cells; at 45.8 µM (top of the series) unless noted;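 also: cells exposed to compounds for 48 h before reading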
How it was run: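 Readout is ATP luminescence from Gen2.2 cells after two days of drug exposure in serum-containing medium at 37 °C. Values express percent activity, with vehicle defining full signal and 9.2 uM bortezomib defining zero.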

[6] = High-throughput drug toxicity screening in the BPDCN cell line Cal-1 (AID 1224825); conditions: Cal-1 BPDCN cell viability, qHTS; at 45.8 µM (top of the series) unless noted
How it was run: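 500 Cal-1 cells/well, RPMI + glutamine + 10% FBS (phenol red-free); cpd added by pin tool; 48 h, 37C, 5% CO2; CTG 15 min RT, lumi read. Normalised: DMSO 100%, bortezomib 9.2 uM 0%.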

[7] = qHTS assay for measurement of the activity of small molecule inhibitors on Zika virus induced Caspase-3 activity in human iPSC derived neural progenitor cells (hNPCs) (AID 1224857; active = well fitted inhibition curve with a large enough effect; also: nearly all actives have a fitted effect of over 65% in size; also: potency is read from the fitted curve at half-maximal effect)
How it was run: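 hNPCs seeded 350 cells/well, cultured 16–20 h; compounds added 1 h before ZIKV (2 FFU/cell), 37 C 6 h. Caspase-Glo 3/7 luminescence after 30 min RT; % inhibition from induction scaled to uninfected (0%) and infected (100%) wells.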

[8] = qHTS assay for measurement of the activity of small molecule inhibitors on Zika virus induced Caspase-3 activity in human astrocytoma cells (AID 1224859; active = well fitted inhibition curve with a large enough effect; also: potency is read from the fitted curve at half-maximal effect)
How it was run: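 Luminescence read-out (Caspase-Glo 3/7, 30 min RT) of caspase activity in SNB-19 cells infected 6 h with ZIKV, 2 FFU/cell, after 1 h compound pretreatment; % inhibition from induction normalised to uninfected (0%) and infected (100%) wells.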

[9] = qHTS Screen of the MIPE 4.0 Collection Against Ewings Sarcoma (RDES) (AID 1259252; active = well fitted inhibition curve with a large enough effect; also: nearly all actives have a fitted effect of over 35% in size; also: potency is read from the fitted curve at half-maximal effect)
How it was run: (§2)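 Cells plated in serum-containing RPMI (5% FBS) and treated with compound dilutions for 48 h. Readout luminescent viability; normalization relied on vehicle (no inhibition) and media-only columns (full inhibition).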

[10] = qHTS Screen of the MIPE 4.0 Collection Against Ewings Sarcoma (TC71) (AID 1259253; active = well fitted inhibition curve with a large enough effect; also: nearly all actives have a fitted effect of over 40% in size; also: potency is read from the fitted curve at half-maximal effect)
How it was run: as §2

[11] = qHTS Screen of the MIPE 4.0 Collection Against Ewings Sarcoma (EW8) (AID 1259255; active = well fitted inhibition curve with a large enough effect; also: nearly all actives have a fitted effect of over 35% in size; also: potency is read from the fitted curve at half-maximal effect;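 as to viability: 100% = DMSO-treated cells and 0% = medium-only wells without cells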)
How it was run: as §2

| Structure (SMILES) | parasite growth, % of DMSO control [1] [%] | parasite growth remaining, % of DMSO control (lower = more inhibition) [2] [%] | parasite growth, % of control (lower = inhibition) [3] [%] | growth, % of control [4] [%] | cell viability, % of control (lower = more cytotoxic) [5] [%] | viability (% of control) [6] [%] | Potency [7] | Potency [8] | Potency [9] | Potency [10] | Potency [11] |
| --- | --- | --- | --- | --- | --- | --- | --- | --- | --- | --- | --- |
| COc1cc(CCc2cc(NC(=O)c3ccc(N4C[C@@H](C)N[C@@H](C)C4)cc3)n[nH]2)cc(OC)c1 | 50.5 | 66.7 | 43.7 | 10.3 | 14 | 4.08 | inactive | inactive | 18.7 µM (active) | 16.6 µM (active) | 16.6 µM (active) |
| C[C@@H]1[C@H](C)CC[C@]2(C(=O)O)CC[C@]3(C)C(=CC[C@@H]4[C@@]5(C)C[C@@H](O)[C@H](O)[C@@](C)(CO)[C@H]5CC[C@]43C)[C@@H]12 | 68.7 | 90.5 | 52.5 | 43.6 | 106 | 122 | inactive | inactive | inactive | inactive | inactive |
| COc1ccc(Nc2nccc(NCCO)n2)cc1 | 67.2 | 94.8 | 83.3 | 87.1 | 195 | 111 | inactive | inactive | inactive | inactive | inactive |
| Cc1[nH]c(C=C2C(=O)Nc3ccccc32)c(C)c1CCC(=O)O | 7.83 | 176 | 138 | 27.3 | 12.9 | 5.24 | 16.6 µM (active) | 11.8 µM (active) | 0.209 µM (active) | 0.296 µM (active) | 0.235 µM (active) |
| CC[C@H]1OC(=O)[C@H](C)[C@@H](O[C@H]2C[C@@](C)(OC)[C@@H](O)[C@H](C)O2)[C@H](C)[C@@H](O[C@@H]2O[C@@H](C)C[C@H](N(C)C)[C@@H]2O)[C@](C)(O)C[C@@H](C)C(=O)[C@H](C)[C@@H](O)[C@]1(C)O | 60.1 | 75 | 47.1 | 82.4 | 73.8 | 97 | inactive | inactive | inactive | inactive | inactive |
| CCCNS(=O)(=O)Nc1ncnc(OCCOc2ncc(Br)cn2)c1-c1ccc(Br)cc1 | 102 | 99.9 | 82.3 | 88.3 | 180 | 117 | inactive | inactive | inactive | inactive | inactive |
| CCOC(=O)N1CCN([N+]([O-])=NOc2ccc([N+](=O)[O-])cc2[N+](=O)[O-])CC1 | 67.7 | 83 | 70.7 | 60.8 | 17.4 | 13.5 | inactive | inactive | 16.6 µM (active) | 10.5 µM (active) | 3.32 µM (active) |
| COc1ccc2c(c1OC)C(=O)OC2[C@H]1c2c(cc3c(c2OC)OCO3)CCN1C (some centres undefined) | 17.1 | 20.7 | 20.6 | 16.4 | 24.5 | 8.98 | inactive | inactive | 0.0935 µM (active) | 0.235 µM (active) | 0.0526 µM (active) |
| CCOC(=O)C=C[C@H](C[C@@H]1CCNC1=O)NC(=O)[C@@H](CC(=O)[C@@H](NC(=O)c1cc(C)on1)C(C)C)Cc1ccc(F)cc1 | 22 | 98.4 | 41.1 | 37.6 | 74.1 | 107 | inactive | inactive | inactive | inactive | inactive |
| COc1ccc(CCC(=O)c2c(O)cc(O[C@@H]3O[C@H](CO)[C@@H](O)[C@H](O)[C@@H]3O[C@@H]3O[C@@H](C)[C@H](O)[C@@H](O)[C@@H]3O)cc2O)cc1O | 6.07 | 17.8 | 41.2 | 6.55 | 77 | 106 | inactive | inactive | 9.35 µM (active) | 9.35 µM (active) | 10.5 µM (active) |
| Nc1cccc2c1C(=O)N(C1CCC(=O)NC1=O)C2=O (centres undefined) | 97.4 | 95.1 | 113 | 49.9 | 52.1 | 88.7 | inactive | inactive | inactive | inactive | inactive |
| C[C@](Cc1c[nH]c2ccccc12)(NC(=O)OC1C2CC3CC(C2)CC1C3)C(=O)NC[C@H](NC(=O)CCC(=O)O)c1ccccc1 (some centres undefined) | 10 | 36.8 | 30.8 | 10.5 | 308 | 4.7 | inactive | inactive | inactive | inactive | inactive |
| CC(=O)O[C@H]1C[C@@H]2CC[C@H]3[C@H]4C[C@H]([N+]5(C)CCCCC5)[C@@H](OC(C)=O)[C@@]4(C)CC[C@@H]3[C@@]2(C)C[C@H]1N1CCCCC1 | 40.5 | 64 | 37.1 | 71.6 | 216 | 123 | inactive | inactive | 7.43 µM (active) | 7.43 µM (active) | 8.33 µM (active) |
| CCOc1cc2ncc(C#N)c(Nc3ccc(OCc4ccccn4)c(Cl)c3)c2cc1NC(=O)C=CCN(C)C | 7.93 | 7.24 | 12.3 | 2.73 | 4.27 | 13.3 | inactive | inactive | 0.118 µM (active) | 2.35 µM (active) | 6.62 µM (active) |
